Common to all, as to type: functional
Test [1] relates to Plasmodium falciparum. The experiment in a line: GSK_TCMDC: Inhibition of Plasmodium falciparum 3D7 in whole red blood cells, using parasite LDH activity as an index of growth. Test compounds present at 2uM.
For test [2], the system named is Plasmodium falciparum. Put plainly: GSK_TCMDC: Inhibition of Plasmodium falciparum Dd2 in whole red blood cells, using parasite LDH activity as an index of growth. Test compounds present at 2uM.
The test system of test [3] is HepG2. The experiment in a line: GSK_TCMDC: Percent inhibition of human HepG2 cell line. Test compounds present at 10uM.

On to `COc1cc(NC(=O)N2CCOC(CCN3CCC(c4ccccc4)CC3)(c3ccc(Cl)c(Cl)c3)C2)cc(OC)c1OC` (stereo unspecified), for which the Inhibition (usually the relative decrease from the control value, in per cent) in test [1] worked out at 93%; in test [2], 73%; in test [3], 15%.

On to `CCNC(=O)N1CCN(c2nc(-c3ccccc3)nc(COC)c2Cc2ccc(C)cc2)CC1`, for which the Inhibition in test [1] is 95%; in test [2] it was 94%; in test [3] it was 27%.

As to `CCCC(C)Nc1nc(C)cc(N[C@@H](CC(C)C)C(=O)NCc2cccc(F)c2)n1.O=C(O)C(F)(F)F` (stereo partly specified), the Inhibition in test [1] is 96%; in test [2], 63%; in test [3] it was 1%.

Consider `COc1cc2nc(N3CCC(CNC(=O)c4ccc(-c5ccc(C(=O)N(C)C)cc5)cc4)CC3)nc(N)c2cc1OC`, for which the Inhibition stood at 100% in test [1], 89% in test [2] and 20% in test [3].

As for `Cc1c(CNCCCNc2cc(=O)c3ccccc3[nH]2)sc(C(F)=C(F)F)c1Br.Cl`, the Inhibition is 94% in test [1], 18% in test [2] and 7% in test [3].

For `NC1=Nc2ccc(Cl)cc2C1(O)c1ccccc1` (stereo unspecified), the Inhibition is listed as 100% in test [1], 51% in test [2] and 0% in test [3].

Take `CCCCCc1cnc2nc(N)nc(N)c2c1.O=S(=O)(O)CCO`: the Inhibition in test [1] was 82%; in test [2] it was 6%; in test [3], 72%.

With `COc1ccc(NC(=O)NC2CCN(c3ccnc4ccccc34)C2)cc1.O=C(O)C(F)(F)F` (stereo unspecified), the values for the Inhibition in test [1], in test [2] and in test [3] were 94%, 0% and 3%, respectively.

For the molecule `CC(C)COc1ccc(Cl)cc1Cc1ccc(-c2nc3cc(F)c(F)cc3[nH]2)o1`, the Inhibition in test [1] turned out to be 95%; in test [2] it was 96%; in test [3] it was 27%.

In the case of `Cc1ccc(NC(=O)c2ccc(CN3CCCN(CC4CCCCC4)CC3)cc2)cc1C.O=C(O)C(F)(F)F`, the Inhibition came to 86% in test [1], 32% in test [2] and 38% in test [3].

Turning to `O=C(NCCCN1CCC(N2CCCCC2)CC1)C1=Cc2cc(Br)ccc2OC1`, the figures for the Inhibition in test [1], in test [2] and in test [3] were 100%, 19% and 26%, respectively.

Take `CCOc1cc(C)ccc1C1CCN(CCCCNC(=O)c2ccc(-c3ccc(Cl)cn3)cc2)CC1.Cl`: the Inhibition in test [1] stood at 94%; in test [2] it was 8%; in test [3] it was 19%.

As for `O=C(Nc1ccc(-c2ccccc2)cc1)Nc1ccc2c(c1)CCNCC2.O=C(O)C(F)(F)F`, the Inhibition in test [1] turned out to be 97%; in test [2] it was 48%; in test [3] it was 41%.

As to `Cc1sc(CNCCCNc2cc(=O)c3ccccc3[nH]2)c(C(F)(F)F)c1C.Cl`, the Inhibition is 99% in test [1], 70% in test [2] and 0% in test [3].

`O=C(Nc1ccc([N+](=O)[O-])cc1)Nc1nc2ccc(Cl)cc2s1`: the values for the Inhibition in test [1], in test [2] and in test [3] were 92%, 33% and 63%, respectively.

On to `COc1ccc(NC(=O)NC2CCN(CCCOc3ccnc4cc(Cl)ccc34)C2)cc1OC` (stereo unspecified), for which the Inhibition in test [1] is on record as 90%; in test [2], 16%; in test [3], 6%.

Take `CCN(CC)CCNc1ccnc2[nH]c3ccc(I)cc3c12`: the results for the Inhibition in test [1], in test [2] and in test [3] were 100%, 95% and 14%, respectively.

Take `COc1cc(O)c2c(=O)c(OC)c(-c3cccc(Cl)c3OCC(=O)O)oc2c1OC`: the Inhibition in test [1] was 100%; in test [2] it was 0%; in test [3] it was 0%.

As for `NC1CCN(CCNCc2cccc(-c3ccc(-c4nc5cc(C(F)(F)F)ccc5[nH]4)cc3)c2)C1.O=C(O)C(F)(F)F` (stereo unspecified), the Inhibition in test [1] is reported as 98%; in test [2], 75%; in test [3] it was 19%.

Turning to `CCCCN(CCCC)/C(=N/c1cccc(Cl)c1Cl)Nc1ccc(C#N)cc1O`, the Inhibition in test [1] was 89%; in test [2] it was 69%; in test [3] it was 4%.

For the molecule `COc1ccc(NC(=O)[C@H](Cc2ccccc2)Nc2cc(C)nc(NCCc3ccccc3)n2)cc1.O=C(O)C(F)(F)F`, the Inhibition was 98% in test [1], 83% in test [2] and 6% in test [3].

As to `COc1cc2nc(N(C)C)nc(Nc3ccc4c(cnn4Cc4ccccc4)c3)c2cc1OC`, the Inhibition is 100% in test [1], 100% in test [2] and 90% in test [3].

Turning to `COc1cccc2c(Nc3ccccc3C)nc(Nc3ccccc3C)nc12`, the Inhibition in test [1] turned out to be 95%; in test [2] it was 36%; in test [3], 9%.

`CC(=O)c1ccc(-c2ccccc2)s1`: the Inhibition in test [1] came to 92%; in test [2], 2%; in test [3], 0%.

Regarding `CCS(=O)(=O)O.Cc1cc(NC(=O)NC(=N)N)ccc1Cl`, the Inhibition in test [1] is reported as 100%; in test [2], 15%; in test [3], 11%.

On to `COc1ccc(CN(C)CCCOc2ccc(NC(=O)c3cccc4c(=O)c5cccc(C)c5[nH]c34)cc2)cc1OC`, for which the Inhibition turned out to be 96% in test [1], 62% in test [2] and 3% in test [3].

For the molecule `COc1cccc(NC(=O)c2ccc(NCCCN3CCC(C)CC3)c([N+](=O)[O-])c2)c1`, the Inhibition in test [1] worked out at 100%; in test [2], 46%; in test [3] it was 9%.

Take `Cl.N#Cc1ccc2c(c1)CN(CCCCNC(=O)c1ccc(-c3ccccc3)cc1)CC2`: the Inhibition in test [1] worked out at 96%; in test [2], 10%; in test [3], 0%.

In the case of `O=C(/C=C/c1ccc(Cl)c(Cl)c1)N1CCC(NCc2c[nH]c3ccccc23)CC1`, the results for the Inhibition in test [1], in test [2] and in test [3] were 94%, 4% and 36%, respectively.

As to `CCc1c(C)nc(-n2nc(C)cc2NC(=O)C(CC)c2ccccc2)[nH]c1=O` (stereo unspecified), the results for the Inhibition in test [1], in test [2] and in test [3] were 97%, 93% and 41%, respectively.

Consider `Cc1ccc(F)c(OC2CCN(c3ccc(C(=O)NC4CC4)cn3)CC2)c1`, for which the Inhibition stood at 92% in test [1], 72% in test [2] and 10% in test [3].

Regarding `Cl.c1ccc(Oc2ccc(Nc3ccnc4cc(-c5ccc(CN6CCNCC6)o5)ccc34)cc2)nc1`, the Inhibition in test [1] was determined as 100%; in test [2], 99%; in test [3] it was 7%.

The record behind these values is ChEMBL document CHEMBL1157539, “Thousands of chemical starting points for antimalarial lead identification” (Nature, 2010).
